In the library only some 2.9% were active in any assay of this set; here they are far more common.
PAFAH1B3 inh = blocks human PAF acetylhydrolase 1B catalytic subunit 3; 340,000 tested, 0.28% active; recombinant PAFAH1B3, FP-rhodamine probe, fluorescence polarization; inhibition, % at 3.39 µM; Q15102; AID 492972;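 active means inhibition above the screen-wide average of all tested compounds plus 3 SD, cut at about 25% in these data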;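 further: 0% = enzyme with DMSO only and 100% = wells lacking PAFAH1B3 protein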
Target sequence (Q15102 whole entry, looked up): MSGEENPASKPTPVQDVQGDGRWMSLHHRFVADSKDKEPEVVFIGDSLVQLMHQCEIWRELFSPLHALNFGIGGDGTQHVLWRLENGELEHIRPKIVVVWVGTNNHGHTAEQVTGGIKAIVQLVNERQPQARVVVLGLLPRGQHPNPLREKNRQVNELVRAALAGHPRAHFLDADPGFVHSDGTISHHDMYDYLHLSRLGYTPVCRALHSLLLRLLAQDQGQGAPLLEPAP
pPAFAH inh = pPAFAH (human) enzyme inhibition; Q13093; recombinant pPAFAH, FP-rhodamine probe fluorescence polarization; inhibition, % at 3.39 µM; 330,000 tested, 1.5% active; AID 463082;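 active means inhibition above the mean inhibition across the screen plus 3 SD, cut at about 25% in these data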;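 further: inhibitors block binding of the rhodamine activity-based probe so polarization drops; 0% = enzyme with DMSO and 100% = wells lacking pPAFAH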
PAFAH1B2 FP inh = PAFAH1B2 (human) inhibition; inhibition, % at 3.39 µM; P68402; recombinant PAFAH1B2, FP-rhodamine activity probe, fluorescence polarization; 340,000 tested, 1.2% active; AID 492953;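 active means inhibition above the mean of all tested compounds plus 3 SD, cut at about 24% in these data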;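 further: 0% = enzyme with DMSO and 100% = wells lacking PAFAH1B2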
PAFAH2 FP inh = inhibitors of human PAFAH2 | recombinant PAFAH2, FP-rhodamine activity probe, fluorescence polarization | inhibition, % at 3.39 µM | 340,000 tested, 0.99% active | AID 492956;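 active means inhibition above the mean over all tested compounds plus 3 SD, cut at about 30% in these data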;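 further: inhibitors block probe labeling of enzyme so polarization drops; 0% = enzyme with DMSO and 100% = wells lacking PAFAH2 protein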
PME-1 inh = blocks human protein phosphatase methylesterase 1. Q9Y570. recombinant PME-1, FP-Rh probe fluorescence polarization. inhibition, % at 5.9 µM. 320,000 tested, 0.53% active. AID 2130;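 active means inhibition above the campaign mean of all compounds plus 3 SD, cut at about 26% in these data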;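 further: competitive labeling of PME-1 active site by serine hydrolase directed probe; 0% = PME-1 with DMSO and 100% = wells lacking PME-1 enzyme; inhibitors block probe labeling so polarization falls and inhibition rises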
Target sequence (Q9Y570 whole entry, looked up): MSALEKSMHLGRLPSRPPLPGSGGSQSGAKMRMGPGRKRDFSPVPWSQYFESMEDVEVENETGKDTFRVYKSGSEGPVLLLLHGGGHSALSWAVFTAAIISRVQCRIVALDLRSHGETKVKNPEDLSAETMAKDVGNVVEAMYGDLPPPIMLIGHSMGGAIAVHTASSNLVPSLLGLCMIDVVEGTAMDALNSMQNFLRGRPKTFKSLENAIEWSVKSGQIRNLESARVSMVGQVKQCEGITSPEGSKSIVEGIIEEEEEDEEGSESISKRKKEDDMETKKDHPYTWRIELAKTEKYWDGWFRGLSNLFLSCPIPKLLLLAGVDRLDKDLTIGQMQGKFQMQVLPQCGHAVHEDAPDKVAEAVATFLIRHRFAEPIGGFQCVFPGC
Fam108B counter = blocks mouse Fam108B hydrolase in RBBP9 counter-screen. 300,000 tested, 0.33% active. recombinant Fam108B, FP-Rh probe fluorescence polarization. inhibition, % at 9.51 µM;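 active means inhibition above the screen mean inhibition plus 3 SD, computed separately per campaign, cut at about 18% in these data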;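 further: inhibitors lower polarization as less probe binds the enzyme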
* marks the source's active call; other numbers are inactive results; nt = no result given.

SMILES | PAFAH1B3 inh | pPAFAH inh | PAFAH1B2 FP inh | PAFAH2 FP inh | PME-1 inh | Fam108B counter
O=C(CNS(=O)(=O)c1ccccc1)NCC(=O)OCc1ccc(Br)cc1 | 2.9 | 8.2 | 44.9* | 18.3 | -4.2 | 6.8
Nc1cccc2c(O)cccc12 | 34.9* | 9.6 | 16.9 | 44.3* | 4.9 | -0.3
COc1cc2[nH]c(=O)n(C3CCCCC3)c(=O)c2cc1OC | 1.9 | 4.0 | 9.5 | 1.9 | 0.8 | -0.3
O=S(=O)(O)c1cc(OS(=O)(=O)c2ccccc2)cc2ccccc12 | 7.1 | -3.4 | 30.5* | 2.9 | 1.8 | -2.6
COc1ccc(CNC(=O)Cc2c(C(=O)O)[nH]c3ccccc23)cc1 | 11.8 | -3.3 | 25.4* | 4.9 | -2.3 | -7.3
CCOc1cc(CNc2ccc(N3CCCCC3)cc2)cc(Br)c1OCC(=O)NC(C)(C)C | 7.9 | 2.0 | 7.1 | 0.9 | -0.9 | -2.4
COc1cc(/C=C2/C(C)=C(C#N)c3nc(N)c(C#N)c(C)c32)ccc1OCC(=O)O | nt | 23.9 | nt | nt | -6.5 | 4.7
CSc1ccc(NC(=O)Nc2ccc(C(=O)NCC(=O)O)cc2)cc1 | 5.9 | nt | 1.4 | -4.5 | nt | nt
COc1cc(N/C=C(\C(C)=O)c2ccccc2)cc(OC)c1 | 4.5 | 30.9* | -2.5 | -6.7 | 1.8 | 1.3
Cc1ccc(-n2ncc3c2CC(C)(C)CC3NC(=O)c2ccncc2)cc1 (stereo not given) | 4.5 | 2.1 | -0.8 | -3.8 | 2.1 | -0.4
CCOC(=O)[C@@H]1[C@H]2COc3ccc(Br)cc3[C@H]2N2C(=O)N(c3ccc(F)cc3)C(=O)[C@@]12C | 4.9 | 6.0 | 9.8 | 0.0 | 4.8 | -1.0
Cc1ccc(Nc2nnc(-c3ccc(N4CCOCC4)c([N+](=O)[O-])c3)c3ccccc23)cc1 | 4.5 | 7.1 | -2.3 | -4.9 | 48.0* | 5.4
CC(=O)Nc1ccc2c(O)cc(S(=O)(=O)O)cc2c1 | 12.0 | nt | 7.2 | -1.6 | nt | nt
O=C(NCc1ccccc1)C1COc2ccccc2O1 (stereo not given) | 1.9 | 4.6 | 4.1 | -1.9 | -4.0 | -4.4
O=c1[nH]nc(N2CCOCC2)c(=O)[nH]1 | 4.1 | -1.8 | 9.9 | 1.2 | 2.7 | 2.5
Cc1ccc(S(=O)(=O)Nc2ccc(S(=O)(=O)NCC3CCCO3)cc2)cc1 (stereo not given) | 1.5 | 2.9 | 42.9* | 1.2 | -4.7 | -4.8
CN(CC(=O)Nc1ccc(F)cc1)C(=O)c1cccc(NS(=O)(=O)c2ccccc2)c1 | -1.3 | 29.5* | 0.4 | -2.6 | -1.8 | nt
Nc1cccc2c(O)cc(S(=O)(=O)O)cc12 | 76.9* | nt | 70.5* | 66.5* | nt | nt
CN(c1ccc(C(=O)NCc2ccccn2)cc1)S(=O)(=O)c1ccc(Cl)cc1 | -1.5 | -4.5 | 5.6 | 2.7 | 7.1 | 0.6
O=C(Nc1cccc(S(=O)(=O)N2CCOCC2)c1)c1ccc2ccccc2n1 | -4.5 | -1.7 | -2.6 | 2.2 | -1.5 | -0.1
CCCc1c(C(=O)Nc2ccc(C(F)(F)F)cc2)cnn1-c1ccccc1 | 7.6 | -4.0 | 0.7 | 1.4 | -2.8 | 2.8
O=C(N[C@H]1C/C=C\C[C@@H](CC(=O)N(CCO)Cc2ccccc2)C(=O)N[C@H](Cc2c[nH]c3ccccc23)COC1=O)OCC1c2ccccc2-c2ccccc21 | -1.6 | 13.1 | 2.9 | 8.2 | nt | nt
COc1ccc(OC(=O)COc2ccc(Cl)cc2)cc1 | 2.4 | 12.9 | 5.4 | 4.3 | -6.7 | 2.5
O=C(O)C1CCN(S(=O)(=O)c2ccc(Cl)s2)CC1 | 8.0 | -2.0 | 27.1* | 1.1 | nt | nt
Oc1c(Cl)cc(CN2CCOCC2)c2cccnc12 | 7.8 | 27.7* | 4.8 | 6.6 | 1.4 | nt
SMILES | PAFAH1B3 inh | pPAFAH inh | PAFAH1B2 FP inh | PAFAH2 FP inh | PME-1 inh | Fam108B counter
COc1cccc(C(=O)OCC(=O)Nc2ccc3c(c2)OCCO3)c1 | 14.5 | 27.6* | 8.7 | 76.3* | nt | nt
Cc1cccc(NC(=O)COC(=O)c2cccc3c2C(=O)c2ccccc2C3=O)c1C | 12.9 | 30.6* | 4.3 | 12.9 | 41.2* | 5.3
CCOC(=O)c1[nH]c(C)c(C(=O)N2CCCC(Nc3ccc(C)c(C)c3)C2)c1C (stereo not given) | 0.0 | -1.6 | -1.2 | -3.5 | 6.0 | 3.2
COCC(=O)Nc1ccccc1-c1ccccc1 | 4.9 | 2.3 | 3.2 | 7.5 | 4.8 | -0.9
O=C(C[C@@H]1C/C=C\C[C@@H](Cc2ccc(F)cc2)C(=O)OC[C@@H](Cc2c[nH]c3ccccc23)NC1=O)NCCO | 5.5 | 25.3* | 21.2 | 3.0 | nt | nt
CCOC(=O)CNC(=O)c1cccnc1Oc1ccc(Cl)cc1 | 9.2 | -2.4 | -1.1 | -7.6 | -1.4 | -0.1
O=c1[nH]c(CCl)nc2cc(-c3ccc(F)cc3)sc12 | 3.4 | 11.6 | 29.3* | -0.1 | -2.0 | -13.8
CCOC(=O)Cn1c(=O)oc2cc(S(=O)(=O)NC(C)(C)CC)ccc21 | 4.5 | -3.0 | 3.1 | 2.9 | 3.6 | 2.3
CC(=O)NS(=O)(=O)c1ccc(NC(=O)CC23CC4CC(CC(Br)(C4)C2)C3)cc1 | 5.5 | -0.5 | 24.5* | -4.8 | -0.4 | -1.6
COc1cc(OC)c(N(C)S(=O)(=O)c2cccc(C(=O)OCC(=O)NCc3ccco3)c2)cc1Cl | 2.6 | 33.0* | 3.7 | 32.3* | -2.0 | -9.7
CCCC1(C)NC(=O)c2ccccc2O1 (stereo not given) | 5.4 | -1.6 | 11.0 | 8.2 | 1.2 | 2.7
COc1ccc(C2=NS(=O)(=O)N(C)C(C(=O)Nc3ccc4c(c3)OCO4)=C2)cc1OC | 2.0 | 6.7 | 5.7 | 1.9 | 6.4 | 0.6
CS(=O)(=O)Nc1nnc(SCC(=O)N(c2ccccc2)c2ccccc2)s1 | 13.9 | 4.2 | 23.1 | 3.5 | 1.0 | 1.4
CC(C)Oc1cccc(C(=O)C2CCCN(Cc3ccc4nonc4c3)C2)c1 (stereo not given) | -4.2 | 32.3* | -1.8 | -0.3 | 3.3 | -1.4
O=C(COC(=O)C1CC2C=CC1C2)Nc1ccccc1F (stereo not given) | 3.4 | 23.8 | -1.4 | 34.5* | -5.6 | 0.3
O=C(O)C(CC1CCCCC1)N1CCS(=O)(=O)CC1 (stereo not given) | -3.0 | 3.0 | 6.2 | -0.9 | 3.0 | 1.7
C/C(CC(=O)Nc1cc(C)ccn1)=N\NC(=O)c1cccc(F)c1 | 11.1 | 2.9 | -9.4 | 1.9 | -2.1 | -0.5
COc1ccc(CCNC(=O)COC(=O)/C=C/c2cccc(F)c2)cc1 | 7.0 | 6.8 | 7.9 | 23.9 | nt | nt
Oc1c(I)cc(Cl)c2cccnc12 | 15.6 | 31.0* | 10.9 | -0.9 | -1.5 | 1.8
COc1ccc(CCn2c(N)c(C#N)c3nc4ccccc4nc32)cc1OC | 8.7 | 1.9 | -1.3 | 2.5 | 33.6* | 4.0
C/C(=N/Nc1ccc(C(=O)c2c(C)cc3ccccn23)cc1[N+](=O)[O-])c1ccc(O)cc1 | 5.5 | nt | 1.7 | 0.5 | nt | nt
CC(OC(=O)c1cccc(N2C(=O)c3ccccc3C2=O)c1)C(=O)Nc1ccc(N(C)C)cc1 (stereo not given) | 0.4 | -5.3 | -5.2 | -2.0 | 1.4 | -1.4
Oc1ccc(/C=N/N(c2ccccc2)c2ccccc2)c(O)c1O | -4.8 | 69.1* | 4.0 | 8.5 | 2.5 | 4.5
CC(Oc1ccccc1)C(=O)N=C1SC2CS(=O)(=O)CC2N1Cc1ccc(F)cc1 (stereo not given) | 2.5 | 26.1* | 5.6 | 2.2 | 4.3 | 0.1
CC(=O)Nc1ccc(Br)c2ccccc12 | 7.9 | -1.5 | 3.0 | 7.2 | -0.1 | 1.6
C/C(CC(C)(C)C1CCCCC1)=N\NC(N)=S | 2.4 | 5.9 | 41.0* | 1.7 | 0.7 | 0.8

Compound activity: PubChem, The Scripps Research Institute Molecular Screening Center
